# Measurements: PubChem BioAssay (NCATS)
# Records with an inconclusive call do not appear. The source made the active and inactive calls. Calls follow the shape of the dose curve; as a rule, active = well fitted curve in either direction with a large enough effect (not every such curve was filed as active); inconclusive = small, poorly fitted or top-dose-only effect, or another doubt; inactive = flat fitted curve, though single readings scatter.
# Assay: Stat Signaling Pathway (AID 446)
# Conditions: ME-180 (cervical carcinoma) SIE beta-lactamase reporter, IL-6 stimulated, 5 h; series mostly up to 17.2 µM; activity, negative = inhibition: at the top concentration
# Procedure: NCGC Assay Overview: The IL-6/STAT signaling pathway was assayed in ME-180 cervical carcinoma cells by a beta-lactamase reporter gene controlled by a STAT Inducible Element (SIE). This reporter is induced by IL-6 at 40 pM AC50 and inhibited by the pan JAK inhibitor, 2-(1,1-Dimethylethyl)-9-fluoro-3,6-dihydro-7H-benz[h]-imidaz[4,5-f]isoquinolin-7-one, at approximately 10 nM AC50. Plated cells were incubated overnight and on the following day, stimulated with 40 pM IL-6 for 5 hrs. The assay was screened at the AC50 of IL-6 activation to identify both inhibitors and activators of IL-6/STAT signaling.
# NCGC Assay Protocol Summary: Cells were trypsinized, washed in assay medium (AM, OPTI MEM with 0.5% fetal bovine serum, 0.1 mM nonessential amino acids, 1 mM sodium pyruvate, 10mM HEPES pH 7.3, 100U/ml penicillin, and 100 ug/ml streptomycin) and suspended at 6 x 10e5/ml in AM. Approximately […] cells in 5 uL/well was dispensed into 1536 well plates and the cells were incubated overnight at 37 C. 23 nL of compound were delivered by a pin tool and 1 uL of IL-6 (40 pM final concentration in AM) was added. After centrifugation at 1000 rpm for less than a minute, plates were incubated at 37C for 5 hrs. One uL of detector mix (LiveBLAzerTM, Invitrogen) was added, the plates incubated at room temperature for 2.5 hrs, and fluorescence intensity at 460 and 530 nm emission was measured at 405 nm excitation by an Envision (Perkin Elmer) or Safire II (Tecan). Data were normalized by GeneData to the controls for AC90 stimulation (300 pM IL-6) and to AC90 inhibition (125 nM Jak inhibitor, 40 pM IL-6 in AM).
# % is scaled to controls: 0 for no effect and ±100 for the full control effect.
Structure (SMILES),"activity, negative = inhibition",outcome
O=C(Oc1ccccc1)N1CCC[C@@]2(CCN(C(c3ccccc3)c3ccccc3)C2)C1,9.04% [at 7.69 µM] (inactive),–
CCCCn1c(O)c(C=NCCN2CCCCC2)c(=O)[nH]c1=O,7.5% (inactive),–
COc1ccc2c(c1O)-c1c(OC)c(OC)cc3c1[C@H](C2)N(C)CC3,-4.25% (inactive),–
c1ccc(N2CCC3(CCNCC3)CC2)cc1,-5.69% [at 7.69 µM] (inactive),–
CC1=C2[C@@H]3OC(=O)[C@@H](C)[C@@H]3CC[C@]2(C)C=CC1=O,4.22% (inactive),–
O=C(c1ccco1)N1CCC[C@@]2(CCN(Cc3ccncc3)C2)C1,-2.66% [at 7.69 µM] (inactive),–
C[N+]1(C)[C@@H]2CC[C@H]1CC(OC(=O)[C@@H](CO)c1ccccc1)C2 (stereo not given in full),–,inactive
CN1CC[C@@]2(CCCN(C(=O)c3ccco3)C2)C1,5.16% [at 7.69 µM] (inactive),–
Clc1ccccc1-c1cncnc1NCCc1cnc[nH]1,1.48% [at 7.69 µM] (inactive),–
Clc1ccc(CO[C@@H](Cn2ccnc2)c2ccc(Cl)cc2Cl)cc1,-4.06% (inactive),–
CC[C@@]1(c2ccc(N)cc2)CCC(=O)NC1=O,–,inactive
O=C(Oc1ccccc1)N1CCC2(CC1)CN(C(c1ccccc1)c1ccccc1)C2,-2.87% [at 7.69 µM] (inactive),–
CC[C@H](CO)NC(=O)[C@H]1C=C2c3cccc4[nH]cc(c34)C[C@@H]2N(C)C1,8.6% (inactive),–
O=C(c1ccncc1)N1CCC[C@@]2(CCN(Cc3nccs3)C2)C1,2.64% [at 7.69 µM] (inactive),–
O=C(Oc1ccccc1)N1CCC2(CCCN(Cc3ccccc3)C2)CC1,-2.42% [at 7.69 µM] (inactive),–
O=C(Oc1ccccc1)N1CCC2(CCN(Cc3ccccc3)CC2)CC1,-7.49% [at 7.69 µM] (inactive),–
Clc1ccc([C@@H](OCCN2CCCCC2)c2ccccc2)cc1,-5.12% (inactive),–
C[C@@]12CC[C@H](O)C[C@@H]1CC[C@H]1[C@@H]2C[C@@H](O)[C@]2(C)[C@@H](C3=CC(=O)OC3)CC[C@]12O,-25.5% (inactive),–
COC1=C[C@H]2C3=C([C@H]2C1=O)[C@H](NC(C)=O)CCc1cc(OC)c(OC)c(OC)c13,3.36% (inactive),–
CC(C)CN1CCCC2(CCN(C(=O)Oc3ccccc3)CC2)C1,7.23% [at 7.69 µM] (inactive),–

Structure (SMILES),"activity, negative = inhibition",outcome
CNC(=O)N(C)c1nnc(C(C)(C)C)s1,5.02% (inactive),–
CC(C)NC(=O)N1CC[C@@]2(CCCNC2)C1,-2.32% [at 7.69 µM] (inactive),–
CN1CCc2cc3c(cc2[C@@H]1[C@@H]1OC(=O)c2c1ccc1c2OCO1)OCO3,–,inactive
c1csc(CN2CCC3(CCNCC3)CC2)n1,-8.88% [at 7.69 µM] (inactive),–
C[N+]1(C)CCO[C@](O)(c2ccc(-c3ccc([C@]4(O)C[N+](C)(C)CCO4)cc3)cc2)C1,-0.671% (inactive),–
O=C(c1ccco1)N1CCC2(CC1)CN(Cc1ccncc1)C2,-0.472% [at 7.69 µM] (inactive),–
c1ccc(N2CCCC3(CCNCC3)C2)nc1,7.65% [at 7.69 µM] (inactive),–
C#C[C@@]1(O)CC[C@@H]2[C@@H]3CCC4=CC(=O)CC[C@@]4(C)[C@H]3CC[C@]21C,9.59% (inactive),–
C[N+]1([O-])[C@@H]2CC[C@H]1CC(OC(=O)[C@@H](CO)c1ccccc1)C2 (stereo not given in full),1% (inactive),–
CS(=O)(=O)N1CCC2(CCCN(Cc3ccncc3)C2)CC1,-1.93% [at 7.69 µM] (inactive),–
COc1ccc(NC(=O)N2CC[C@@]3(CCCN(C(=O)Oc4ccccc4)C3)C2)cc1,-7.94% [at 7.69 µM] (inactive),–
CN1CC[C@@]2(CCCN(C(=O)c3ccncc3)C2)C1,-5.99% [at 7.69 µM] (inactive),–
c1ccc(N2CC[C@@]3(CCCNC3)C2)cc1,-2.15% [at 7.69 µM] (inactive),–
C[C@H]1OC[C@@H](C[N+](C)(C)C)O1,–,inactive
CC(C)NC(=O)N1CCCC2(CCN(C(=O)Oc3ccccc3)CC2)C1,-23.9% [at 7.69 µM] (inactive),–
COc1cc2c(cc1O)C[C@H]1c3c(cc(O)c(OC)c3-2)CCN1C,4.44% (inactive),–
CN1CCC2(CC1)CCN(C(=O)Oc1ccccc1)CC2,4% [at 7.69 µM] (inactive),–
O=C(Nc1cccc(F)c1)N1CC2(CCNCC2)C1,-6.99% [at 7.69 µM] (inactive),–
CCN(CC)c1ccc(N=Cc2c(O)n(-c3cc(OC)ccc3OC)c(=O)[nH]c2=O)cc1,-17.9% (inactive),–
COc1cc2c(c(OC)c1OC)-c1ccc(O)c(=O)cc1[C@H](N)CC2,-5.05% (inactive),–
